Consider 95 compounds from PubChem BioAssay AID1441 (NMMLSC, 2008).

Among all 220,000 compounds or so, about 830 (0.38%) were called active. Shown is part of a subset that was picked to be rich in actives. Values without a mark were called inactive. The rule behind the calls is not given here.

Chain of Regulator of G-protein signaling 16 (Homo sapiens) + Guanine nucleotide-binding protein G(o) subunit alpha (Homo sapiens) (O15492 whole entry, looked up): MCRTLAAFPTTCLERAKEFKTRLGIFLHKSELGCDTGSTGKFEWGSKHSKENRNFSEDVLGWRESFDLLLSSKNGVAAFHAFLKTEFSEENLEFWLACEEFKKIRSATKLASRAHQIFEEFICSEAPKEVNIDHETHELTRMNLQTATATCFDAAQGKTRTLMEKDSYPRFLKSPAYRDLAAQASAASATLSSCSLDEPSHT
Chain of Regulator of G-protein signaling 16 (Homo sapiens) + Guanine nucleotide-binding protein G(o) subunit alpha (Homo sapiens) (P09471 whole entry, looked up): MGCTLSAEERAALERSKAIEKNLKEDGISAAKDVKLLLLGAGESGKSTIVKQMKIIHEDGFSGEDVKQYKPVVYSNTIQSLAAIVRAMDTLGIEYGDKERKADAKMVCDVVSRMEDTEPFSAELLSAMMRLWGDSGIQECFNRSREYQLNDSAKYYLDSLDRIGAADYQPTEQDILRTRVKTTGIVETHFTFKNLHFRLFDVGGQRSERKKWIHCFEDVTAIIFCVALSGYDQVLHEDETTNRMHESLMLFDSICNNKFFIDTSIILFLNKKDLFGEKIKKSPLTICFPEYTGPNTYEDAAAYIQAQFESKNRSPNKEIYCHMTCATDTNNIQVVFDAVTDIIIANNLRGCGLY

The experiment concerns the target Regulator of G-protein signaling 16 (Homo sapiens) + Guanine nucleotide-binding protein G(o) subunit alpha (Homo sapiens) (UniProt O15492+P09471). Description: RGS16-Galphao interaction inhibitors and enhancers – biochemical, human proteins, multiplexed bead flow cytometry, primary screen (AID 1441).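 Note: Galphao activated by GDP with aluminum fluoride before binding.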 As to conditions: bead-based flow cytometry RGS16-Galphao binding, fluorescence; at 10 µM; actives lie on both sides.
As for `CCC(C)N(C(=O)COC(=O)C1C(C(=O)OC)=C(C)NC(C)=C1C(=O)OC)C1CCS(=O)(=O)C1` (stereo not given), the binding response (% of control) is 104%.

Turning to `CN1CCN(c2ccc(CNS(=O)(=O)c3cccc(F)c3)cc2)CC1`, the binding response (% of control) was 104%. `O=C1C2C3C=CC(C3)C2C(=O)N1c1ccc(S(=O)(=O)Nc2nccs2)cc1` (stereo not given): the binding response (% of control) was 93.2%. The result for `COc1ccc2c(c1)CC[C@@H]1[C@@H]2CC[C@]2(C)C(=O)CC[C@@H]12` reads 101%; that for `Cc1ccc(S(=O)(=O)CC(=O)Nc2c(C)n(C)n(-c3ccccc3)c2=O)cc1`, 98%; that for `CCCn1nnnc1NC(=O)COc1ccc(Cl)cc1C`, 2.27% (active). For the compound `CN(c1ccccc1)c1ccc(/C=c2\s/c(=C(/C#N)C(=O)C(C)(C)C)n(Cc3ccco3)c2=O)cc1`, the binding response (% of control) was 551% [activator] (active). `CCOC(=O)CSc1nc2c(c(=O)n(Cc3ccccc3Cl)c(=O)n2C)n1C`: the binding response (% of control) was -55.5% (active). Take `O=C(O)Cc1sc(-c2ccc(C(=O)O)cc2)nc1-c1ccccc1`: the binding response (% of control) is 99.1%. As for `Cc1ccc(S(=O)(=O)c2c(N)n(C)c3nc4ccccc4nc23)cc1`, the binding response (% of control) is 101%.

For `Oc1ccc(N=Nc2nccs2)c(O)c1`, the binding response (% of control) is -16.2% (active). In the case of `COc1ccc(CCNC(=O)C(=O)Nc2ccc3nc4n(c(=O)c3c2)CCCCC4)cc1OC`, the binding response (% of control) is 105%. Take `COc1ccccc1C(=O)n1nc(-c2ccccc2)nc1N`: the binding response (% of control) was 102%. Take `CCOc1ccccc1NC(=O)c1cc(S(=O)(=O)N2CCC3(CC2)OCCO3)ccc1F`: the binding response (% of control) was 4.15% (active). As to `Cc1cccc(CN2CCN(Cc3cnn(-c4ccccc4F)c3)CC2CCO)n1` (stereo not given), the binding response (% of control) was 101%. Take `CC1Cc2ccccc2N1CC(=O)Nc1ccc(S(N)(=O)=O)cc1` (stereo not given): the binding response (% of control) is 93.2%. With `CCCC1C(c2ccccc2)C(C#N)(C#N)C2(C#N)CC1(N)NC2=O` (stereo not given), the binding response (% of control) was 178% [activator] (active). Turning to `COC(=O)[C@H]1Cc2cnoc2C[C@]1(C)C(=O)O`, the binding response (% of control) was 104%.

`CN1C=CC=C/C1=C1\SC(=S)N(Cc2ccccc2)C1=O`: the binding response (% of control) is 100%. The result for `COC(=O)C(C(=O)Nc1cccc(C)n1)C1CCCCCC1` (stereo not given) reads 103%; that for `CCOc1ccc(NC(=O)CSc2nc3ccccc3c(=O)n2Cc2cccs2)cc1`, -1.24% (active). On to `CCOc1c(Nc2cccc(Cl)c2)c(=O)c1=O`, for which the binding response (% of control) is 119%. As for `COC(=O)c1ccccc1NC(=S)NC(=O)c1ccccc1F`, the binding response (% of control) was 101%. `O=C(/C=C/c1ccco1)Nc1cccc(-c2nc3ccccc3[nH]2)c1`: the binding response (% of control) is 98.3%. In the case of `NC(=O)Cc1ccc2sc(-c3ccccc3)nc2c1`, the binding response (% of control) is 23.6% (active). With `CCN(CC)S(=O)(=O)c1cccc(-c2n[nH]c(=S)n2/N=C/c2ccc(C(=O)OC)cc2)c1`, the binding response (% of control) is 334% [activator] (active). For the compound `CCCC(=O)n1nc(-c2ccccc2)nc1N`, the binding response (% of control) is 14.9% (active). Turning to `CC(C)=NN1C(=O)c2ccccc2NC1(C)C`, the binding response (% of control) was 120%. Turning to `COc1ccc(-c2nn(-c3ccccc3)cc2/C=N/Nc2ccccn2)cc1OC`, the binding response (% of control) was 112%. The result for `COc1cc(C(=O)Nc2cc(C(F)(F)F)ccc2-n2cncn2)cc(OC)c1OC` reads 98.2%. For `CCOC(=O)CSc1nc(C)c(Oc2ccc(Cl)cc2Cl)c(=O)[nH]1`, the binding response (% of control) is 101%. Regarding `CCOC(=O)C1=C(C)NC(=O)N(C(C)=O)C1c1ccc(Cl)cc1` (stereo not given), the binding response (% of control) is 109%. As to `Clc1ccc2nc(CSc3ccccc3)cn2c1`, the binding response (% of control) is 169%. Take `CCc1cccc(C)c1NC(=S)N(CCCN1CCN(C)CC1)Cc1cccs1`: the binding response (% of control) is 105%. For `N/C(=N\OC(=O)CCc1ccccc1)c1cccnc1`, the binding response (% of control) was 105%. Turning to `O=C(Cc1cccs1)Nc1cccc(-c2nc3ccccc3[nH]2)c1`, the binding response (% of control) is 97.3%. Consider `CCOC(=O)N1CCN(C(=O)COc2ccc(Cl)cc2C)CC1`, for which the binding response (% of control) is 97.8%. The result for `CC(=O)N1CC[n+]2c(-c3ccc([N+](=O)[O-])cc3)csc21` reads 12.8% (active). The result for `CC(=O)N(CN1C(=O)C2C3C=CC(C3)C2C1=O)c1cccc(Cl)c1` (stereo not given) reads 104%. Consider `COc1ccccc1-n1c(=S)[nH]c2c(sc(=S)n2-c2ccc(C)cc2C)c1=O`, for which the binding response (% of control) is 94.4%. With `Cc1ccc(-n2c(Cc3cccs3)nnc2SCC(=O)OC(C)C)cc1` the figure was 103%; with `NS(=O)(=O)c1cccc(NC(=O)CSc2nc3ccccc3n2-c2ccccc2)c1`, 105%. As for `COc1cc(OC)cc(C(=O)NCCSCc2ccco2)c1`, the binding response (% of control) was 97.1%. The result for `Cc1ccc(N2C(=O)C3CC3C2=O)cc1` (stereo not given) reads 101%; that for `Cc1ccc(SCC2=NNC(=O)C2)cc1`, 110%. Take `C/C=C/c1ccc(OCCCCN2CCC(C)CC2)c(OC)c1`: the binding response (% of control) was 95%.

As to `CC(C)Oc1ccc(CCc2nnc(SCC(=O)O)n2-c2ccccc2)cc1`, the binding response (% of control) is 99.7%. Consider `COC(C[C@H](O)CC(=O)COCc1ccccc1)OC`, for which the binding response (% of control) is 110%. `CCC(=O)Nc1c(S(=O)(=O)c2ccccc2)c2nc3ccccc3nc2n1Cc1ccccc1`: the binding response (% of control) is 13.9% (active). The result for `CC(Sc1nnc2c(n1)C1CCC2(C)C1(C)C)C(=O)Nc1ccccc1` (stereo not given) reads 102%. The result for `Cc1ccc(OC(=O)c2c(C)nn(-c3ccccc3)c2C)cc1` reads 96.3%.

As for `COC(c1ccccc1)c1nnc(CCC(=O)N2CCN(CCOc3ccccc3)CC2)o1` (stereo not given), the binding response (% of control) is 101%. With `CCOC(=O)C1C(c2ccc(Cl)cc2)NC(=S)NC1(O)C(F)(F)F` (stereo not given), the binding response (% of control) was 102%. With `Cc1cccc(NC(=O)c2nc[nH]c2C(=O)NCC(=O)OCc2ccccc2)c1`, the binding response (% of control) is 110%. The result for `CN1CCN(S(=O)(=O)c2ccc(N3CCN(S(=O)(=O)c4cccs4)CC3)nc2)CC1` reads 98.8%; that for `COc1ccc(S(=O)(=O)N(C)C)cc1NC(=O)CSc1ncccn1`, 101%. In the case of `C/C(=N\OCC(=O)Nc1ccc(Br)cc1)c1cccs1`, the binding response (% of control) was 99.8%. Regarding `O=C(CN1CCCCC1)N1c2ccccc2Sc2ccc(C(F)(F)F)cc21`, the binding response (% of control) was -6.83% (active). With `COc1cc(/C=C/C(=O)N2c3ccccc3Sc3ccc(C(F)(F)F)cc32)cc(OC)c1OC`, the binding response (% of control) was 97%. As for `CCc1ccc(NC(=O)CSc2nc3ccccc3c(=O)n2CCN2CCOCC2)cc1`, the binding response (% of control) was 97.8%. For the compound `CCCn1cc(SCC(N)=O)c2ccccc21`, the binding response (% of control) is 85.2%. For the compound `NC(=O)Cc1ccc2c(c1)[nH]c1ccccc12`, the binding response (% of control) is 103%. The result for `Clc1ccc(C2CC(c3cccs3)n3ncnc3N2)cc1Cl` (stereo not given) reads 103%; that for `Cc1cc(C)cc(N(C(C)C(=O)Nc2c(C)n(C)n(-c3ccccc3)c2=O)S(C)(=O)=O)c1` (stereo not given), 109%; that for `O=C(NCc1ccccc1)c1ccc(CNc2c(N3CCCC3)c(=O)c2=O)cc1`, 102%. With `CCN(CC(=O)Nc1ccc(Cl)c(S(=O)(=O)N(C)C)c1)Cc1nc2ccccc2c(=O)[nH]1`, the binding response (% of control) was 107%.

`C/C=C/C(=O)OCC(=O)Nc1ccc(F)cc1Cl`: the binding response (% of control) is 104%. For the compound `Cc1cc(F)ccc1S(=O)(=O)Nc1ncnc2scc(-c3ccc(F)cc3)c12`, the binding response (% of control) is 95.8%.

`CC(=O)Nc1ccc(OCCC[n+]2cccc(C(=O)[O-])c2)cc1`: the binding response (% of control) is 97.8%. Regarding `CCOC(=O)CSc1nc2c(c(=O)n(C)c(=O)n2C)n1Cc1ccccc1F`, the binding response (% of control) is 102%. In the case of `NC(=O)CC(NC(=O)Cc1cccc2ccccc12)c1ccc(NCc2cc(F)ccc2F)c([N+](=O)[O-])c1` (stereo not given), the binding response (% of control) is 100%.

On to `CC(C)CC(=O)NC(=S)Nc1cc(C(=O)O)ccc1Cl`, for which the binding response (% of control) was 103%. With `S=c1[nH]nc(-c2cc(-c3ccccc3)n[nH]2)n1/N=C/c1c2ccccc2cc2ccccc12`, the binding response (% of control) is 97.7%. On to `COc1ccc(NC(=O)Cn2c(=O)n(Cc3ccco3)c(=O)c3ccccc32)cc1`, for which the binding response (% of control) is 101%. `Cc1ccc(Cn2c(SCC(=O)N/N=C/c3ccccc3OCC(=O)O)nc3ccccc32)cc1`: the binding response (% of control) is 99.5%. Take `Nc1ccc(C(=O)OCC(=O)NC2CCS(=O)(=O)C2)cc1[N+](=O)[O-]` (stereo not given): the binding response (% of control) was -10.3% (active). Turning to `Cn1c(CCCOc2ccc(Cl)cc2Cl)n[nH]c1=S`, the binding response (% of control) is 101%. In the case of `O=C(CSc1nnc(-c2cccs2)n1Cc1ccccc1)N1CCc2ccccc2C1`, the binding response (% of control) was 101%.

As to `Cc1ccc(N2C(=O)C(Cc3ccccc3)NC2=S)cc1` (stereo not given), the binding response (% of control) was 102%. Turning to `COc1ccc2c(c1)C(=C(C#N)C#N)C(=O)N2CCc1ccccc1`, the binding response (% of control) was 113%. Take `Cc1cc(OCCN2CCCC2)cc(C(C)C)c1`: the binding response (% of control) is 93.3%. As for `COc1ccccc1N(C)S(=O)(=O)c1ccc(C(=O)NC2CCCCCC2)cc1`, the binding response (% of control) was 102%. In the case of `COCCCN1C(=O)C(=O)/C(=C(/O)c2ccc3c(c2)CC(C)O3)C1c1cccnc1` (stereo not given), the binding response (% of control) is 68.3%. For the compound `C/C(=N\NC(=O)c1cccnc1)c1ccc(-c2ccccc2)cc1`, the binding response (% of control) is 95.2%. Turning to `CSc1sc(C(=O)NNC(=O)c2ccc(Cl)cc2)c2c1C=CCC2`, the binding response (% of control) was 92.2%. Consider `O=C(COc1ccccc1)N1CCc2ccccc2C1`, for which the binding response (% of control) was 102%. With `COc1ccc(C(=O)C[n+]2ccc(N)c(C)c2C)cc1`, the binding response (% of control) was 99.8%. Turning to `O=C(Nc1cccc(-c2nc3ccccc3[nH]2)c1)c1ccc(C(=O)Nc2cccc(-c3nc4ccccc4[nH]3)c2)cc1`, the binding response (% of control) is 219% [activator] (active). With `CN(C)CCNC(=O)/C(=C/c1cccc([N+](=O)[O-])c1)NC(=O)c1ccccc1`, the binding response (% of control) was 219% [activator] (active). For the compound `CC(C)(C)C1CCC(=NNC(=O)c2cc(-c3ccccc3)n[nH]2)CC1` (stereo not given), the binding response (% of control) is 85.9%. As to `Cc1c(C(=O)Nc2ccccc2Cl)oc2ccc(S(=O)(=O)N3CCC4(CC3)OCCO4)cc12`, the binding response (% of control) is 107%. With `C/C(=N/N1CCN(Cc2cccc3ccccc23)CC1)c1cccnc1` the figure was 104%; with `COc1ccc(Br)cc1/C=N/Nc1ccc(Cl)c(C(=O)O)c1`, 103%; with `COc1cc(C(=O)Nc2cc(C(F)(F)F)ccc2N2CCOCC2)ccc1O`, 9.57% (active). The result for `Cc1ccc(SCCC(=O)OCC(=O)Nc2ncc(Cl)cc2Cl)cc1` reads 106%.
